# BAZ2B inh – BAZ2B (human) inhibition; Q9UIF8; Potency, µM (titrated, usually from 114 µM), for the others: at the highest dose activity change, negative = inhibition, most hits filed as inhibitors; actives 4.4% (n = 360,000); AlphaScreen BAZ2B-H3K14Ac peptide displacement; note: % is set by controls: 0 for no effect and ±100 for the full control effect; nearly all actives have a fitted effect of over 60% in size
#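 Compounds, titrated to a top concentration of 110 uM, were incubated 30 min at room temperature with preformed BAZ2B/acetyl-K14 H3 peptide complex (50 nM each). Proximity signal was measured by AlphaScreen after 20 min with beads.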
# G9a inh – inhibitors of human histone lysine methyltransferase G9a; Q96KQ7; G9a H3K9 monomethylation, AlphaScreen, 2 h; actives 8.8% (n = 350,000); Potency, µM (series often up to 102 µM), for inactives: top-dose activity, negative = inhibition, most hits filed as inhibitors; note: % is set by controls: 0 for no effect and ±100 for the full control effect; nearly all actives have a fitted effect of over 75% in size
#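 G9a (20 nM) was preincubated 15 min with compound, then reacted 2 h at room temperature with 500 nM biotin-H3K9 peptide and 20 µM SAM. Monomethyl-H3K9 detected by AlphaScreen using anti-H3K9me1 antibody.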
# JMJD2A Tudor – JMJD2A Tudor domain (human) inhibition; AID 504339; Potency, µM (top dose mostly 114 µM), inactives show at the top dose activity change, negative = inhibition, usual class: inhibitors; AlphaScreen JMJD2A-Tudor / H3K4me3 peptide binding; actives 4.4% (n = 390,000); note: % is set by controls: 0 for no effect and ±100 for the full control effect; nearly all actives have a fitted effect of over 50% in size
# Target sequence (O75164 whole entry, looked up, the tested form may be a part): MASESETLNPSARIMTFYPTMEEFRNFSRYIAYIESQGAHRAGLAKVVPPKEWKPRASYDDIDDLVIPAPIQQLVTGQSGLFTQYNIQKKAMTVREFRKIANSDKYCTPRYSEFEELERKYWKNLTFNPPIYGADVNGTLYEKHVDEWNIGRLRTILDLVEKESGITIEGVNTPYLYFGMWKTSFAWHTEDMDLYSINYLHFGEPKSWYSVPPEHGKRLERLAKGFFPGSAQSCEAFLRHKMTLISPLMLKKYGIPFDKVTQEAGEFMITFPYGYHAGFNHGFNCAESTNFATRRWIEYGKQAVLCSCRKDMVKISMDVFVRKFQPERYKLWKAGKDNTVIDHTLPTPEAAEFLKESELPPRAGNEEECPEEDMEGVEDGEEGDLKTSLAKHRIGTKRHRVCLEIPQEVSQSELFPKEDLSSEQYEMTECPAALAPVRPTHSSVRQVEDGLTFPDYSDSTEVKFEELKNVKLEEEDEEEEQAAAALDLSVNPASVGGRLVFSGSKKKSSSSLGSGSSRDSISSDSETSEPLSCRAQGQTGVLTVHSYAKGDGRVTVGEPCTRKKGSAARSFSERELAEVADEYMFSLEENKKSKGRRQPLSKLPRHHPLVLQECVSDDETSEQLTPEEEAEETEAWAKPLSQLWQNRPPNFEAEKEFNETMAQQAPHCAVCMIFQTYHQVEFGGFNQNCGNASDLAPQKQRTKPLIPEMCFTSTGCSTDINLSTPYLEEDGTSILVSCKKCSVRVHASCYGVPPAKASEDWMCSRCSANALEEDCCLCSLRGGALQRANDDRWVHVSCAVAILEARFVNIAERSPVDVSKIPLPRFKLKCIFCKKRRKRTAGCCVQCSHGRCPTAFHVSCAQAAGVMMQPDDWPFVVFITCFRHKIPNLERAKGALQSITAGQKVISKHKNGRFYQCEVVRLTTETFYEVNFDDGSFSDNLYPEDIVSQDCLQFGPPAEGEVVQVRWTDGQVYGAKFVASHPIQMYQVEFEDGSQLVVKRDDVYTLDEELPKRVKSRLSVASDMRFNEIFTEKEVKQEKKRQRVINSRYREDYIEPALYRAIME
# HP1b chromo inh – blocks HP1-beta chromodomain binding to methylated histone tails; P83916; AlphaScreen HP1-beta / biotin-H3K9me3 peptide binding; Potency, µM (titrated, usually from 114 µM), inactives show at the top dose activity change, negative = inhibition, most hits filed as inhibitors; actives 0.56% (n = 390,000); note: nearly all actives have a fitted effect of over 70% in size
#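 AlphaScreen: HP1-beta (50 nM) preformed 30 min with biotin-H3(1-18)K9me3 peptide (50 nM) in PBS pH 7.4, 0.01% Tween-20. Compound added for 30 min at RT, then streptavidin donor/nickel chelate acceptor beads (10 ug/mL) for 30 min.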
# GLS inh – blocks human kidney-isoform glutaminase activity; actives 0.21% (n = 410,000); GLS enzymatic activity, qHTS titration; O94925; Potency, µM (doses to about 45.5 µM), for inactives: at the top dose activity change, negative = inhibition, most hits filed as inhibitors; AID 624170; note: % is set by controls: 0 for no effect and ±100 for the full control effect
#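 Enzyme dispensed in phosphate buffer (45 mM, pH 8.2, 0.02% Tween-20), compounds pinned in, then 1 mM L-glutamine solution and the glutamate oxidase–HRP–Amplex Red mix added; fluorescence read immediately and again after 30 min at room temperature.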
# L3MBTL1 inh – inhibitors of human L3MBTL1; Q9Y468; AlphaScreen L3MBTL1–H3K9me1 peptide binding; Potency, µM (doses to about 57.1 µM), inactives show at the highest dose activity, negative = inhibition, most hits filed as inhibitors; actives 0.66% (n = 230,000); note: % is set by controls: 0 for no effect and ±100 for the full control effect; nearly all actives have a fitted effect of over 60% in size
#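 L3MBTL1 (50 nM) pre-complexed 30 min with biotinylated H3(1-15)K9me1 peptide (75 nM), then compounds added for 30 min at room temperature; AlphaScreen streptavidin donor/nickel chelate acceptor beads (10 ug/mL final) read after 30 min dark incubation.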
# * = called active by the depositor; ? = inconclusive; / = not tested or not shown; [ ] = remark or other dose. Hits are enriched below; roughly 10% of the tested compounds scored in any of these assays. Calls come from the whole dose curve; as a rule, active = well fitted curve in the direction sought with a large enough effect; inconclusive = small, poorly fitted or top-dose-only effect, or another doubt; inactive = no such curve, though single readings can be large; an effect the other way counts as inactive or inconclusive. Potency is the fitted concentration of half-maximal effect.
SMILES,BAZ2B inh,G9a inh,JMJD2A Tudor,HP1b chromo inh,GLS inh,L3MBTL1 inh
CCN(CC)c1ccc(/C=N/Nc2nc3ccccc3[nH]2)cc1,10µM*,?,56µM*,?,5%,?
CCn1c(SCc2ccccc2C)nc(=O)c2c(C(=O)OC)cc(C3CC3)nc21,-8%,-3%[59 µM],-31%,7%[57 µM],-11%,/
CCCCNC(=O)c1sc(=S)n2c1[nH]c(=O)c1ccccc12,50µM*,?,79µM*,-32%,?,-10%
Cc1cccc(Cc2cnc(NC(=O)C3Cc4ccc(C)cc4C(=O)O3)s2)c1 (stereo not given),1%[57.1 µM],15%[59 µM],1%,24%,-10%,/
CCOc1ccc(CN2CCN(c3ncnc4scc(-c5ccccc5)c34)CC2)cc1,-11%,7%,?,-17%,-15%,/
Cc1cccc(-c2nsc(SCC(=O)N3CCCC3)n2)c1,-5%,40µM*,2%,3%,-1%,0%
O=C(COC(=O)c1cc(=O)[nH]c2ccccc12)Nc1ccccc1F,/,/,-10%,1%,2%,4%
O=C(Nc1ccccc1)c1cc(-c2ccccc2Cl)no1,5%,42%,28µM*,-2%,1%,5%
CC(=O)Nc1ccc(N2C(=O)CC(N3CCSCC3)C2=O)cc1 (stereo not given),-20%,?,-5%,10%,2%,-3%
O=C(CCCN1CCN(c2ccccc2)CC1)c1ccc(F)cc1,/,/,/,/,24%,/
CCc1nnc(NC(=O)CSc2nc(-c3ccc(OC)cc3)ns2)s1,-1%,?,-8%,43%,-1%,7%
O=C(N1CCc2cc([S+](=O)([O-])N3CCN([S+](=O)([O-])c4c(F)cccc4F)CC3)ccc2C1)C(F)(F)F,/,/,-18%,/,/,/
O=S(=O)(O)O,/,?,/,/,-14%,/
Cc1ccc(CNC(=O)C2CCN(c3nc4ccccc4n(C)c3=O)CC2)cc1,-8%,?,-11%,14%,-1%,/
Cc1cc(/C=N/n2cnnc2)c(C)n1-c1ccccc1,-13%,6%[59 µM],-6%,0%,-3%,/
CCCCN(CC)C(=O)CSc1nc2n[nH]c(C)c2c(=N)n1-c1ccc(CC)cc1,-10%,5%[59 µM],-31%,-3%,-8%,/
Cc1ccc(CNC(=O)c2ccc3nc(SCc4ccc(F)cc4)[nH]c3c2)cc1,40µM*,7.9µM*,7.9µM*,?,2%,/
O=C(COc1ccccc1)NNC(=S)NC(=O)c1ccccc1,/,2.2µM*,18µM*,5%,10%,2%
Cc1ccc(NC(=O)Cn2cc(S(=O)(=O)N3CCC(C)CC3)c3ccccc3c2=O)c(Br)c1,0%,5%[59 µM],-9%,18%,4%,/
COc1ccc(C[C@H]2CN3C(=NC[C@@H]3C(C)C)N2C[C@H](C)NC(=O)c2ccc(C)c(Br)c2)cc1,-36%,?,-30%,8%,6%,-8%
Cc1ccc([N+](=O)[O-])cc1N=Nc1c(-c2ccc([N+](=O)[O-])cc2)[nH]n(C(N)=S)c1=O,32µM*,?,?,-4%,16%,-9%
O=[N+]([O-])c1cc(/C=N/n2c(-c3cccnc3)n[nH]c2=S)ccc1Cl,?,1.3µM*,40µM*,-8%,-8%,?
COc1cc(NC(=O)CSc2nncn2C)c(C)cc1[N+](=O)[O-],-4%,9%,-10%,26%,1%,3%
CCOC(=O)c1ccc(NC(=O)c2c(N3CCCC3=O)c3cc(OC)ccc3n2C)cc1,-17%,-39%[59 µM],-18%,24%,-16%,/
O=C(Nc1ccc(N2CCCC2)cc1)c1cc(Br)ccc1Cl,-34%,8.9µM*,?,5%,9%,-11%
SMILES,BAZ2B inh,G9a inh,JMJD2A Tudor,HP1b chromo inh,GLS inh,L3MBTL1 inh
COc1ccc2[nH]c(=O)c(-c3nnn(-c4ccccc4)n3)cc2c1,0%,-50%[59 µM],0%,43%,6%,11%
CC(C)(C)NCCOc1ccc(Br)cc1,?,18µM*,3.5µM*,-33%,6%,/
CCOC(=O)c1ccc(NCc2ccc3c(c2)OCO3)cc1,-14%,-8%[59 µM],8%,41%,20%,4%
COc1ccc(CN(CC2CCC(C(=O)O)CC2)C(=S)Nc2ccc(C)c(Cl)c2)cc1 (stereo not given),-2%,?,-17%,10%,24%,/
Cc1c(C)n(Cc2ccc(F)cc2)c2ccc(C(=O)NCCCN3CCOCC3)cc12,28µM*,/,45µM*,?,4%,/
Cc1cc(C(=O)NNc2c(Cl)cccc2Cl)no1,-2%,28µM*,9%,42%,56%,8%
Cc1ccc(C(=O)C(C(=O)/C=C/c2ccccc2)=C2SCCCS2)cc1,?,7.1µM*,?,?,?,?
COc1ccc(NC(=O)CSc2nc(-c3ccco3)cc(C(F)(F)F)n2)cc1Cl,-5%,2%[59 µM],-12%,13%,-1%,/
COc1ccc(S(=O)(=O)C(C#N)c2nc3ccccc3nc2N2CCC(C)CC2)cc1 (stereo not given),45µM*,3.2µM*,/,/,/,2%
CC(C)C(=O)OCc1cn(-c2ccc(Cl)c(Cl)c2)nn1,66%,26%,22µM*,-4%,10%,19%
Cc1nc2cc(NC(=O)NCc3ccco3)ccc2n1C,-7%,-25%[59 µM],-21%,15%,5%,11%[11.4 µM]
O=C(O)c1cccc2c1C(=O)c1ccccc1-2,-8%,/,-2%,12%,3%,6%
CCc1nc(Nc2ccc(N3CCN(C(C)=O)CC3)cc2)c2oc3ccccc3c2n1,50µM*,?,?,0%,36%,1%
N#C/C(=C/c1ccc(N2CCOCC2)o1)c1ccc(Cl)cc1,45µM*,?,56µM*,-26%,-11%,-6%
Cc1ccc(OCCn2c(=S)[nH]c3ccccc32)c(C(C)C)c1,?,/,-25%,-10%,1%,-7%
O=C(Nc1ccc(F)cc1F)c1ccc2c(c1)OCCO2,2%,?,-10%,35%,-7%,/
COc1ccccc1C(=O)NNC(=O)C(=O)NCc1ccccc1,-34%,28µM*,?,23%,13%,4%
CCN1CCc2c(C#N)c(NCc3ccccc3)nc(N(CC)CC)c2C1,?,50µM*,?,-14%,7%,-8%
O=C(CC1Nc2ccccc2NC1=O)Nc1ccc2c(c1)OCO2 (stereo not given),-14%,13µM*,-27%,-16%,-5%,?
CCn1c(-c2sc(-c3ccccc3)nc2C)n[nH]c1=S,-8%,-128%[59 µM],18µM*,-6%,0%,10%
O=C1NC2c3c(I)sc(I)c3C(=O)C2O1 (stereo not given),/,/,-23%,25%,8%,/
COc1c(CC=C(C)C)cc(C2CC(=O)c3c(O)cc(O)cc3O2)cc1CC=C(C)C (stereo not given),-8%,18%[59 µM],?,-5%,17%,/
